Screens: PubChem, several laboratories
CYP2C9 inh = human CYP2C9 inhibition; P11712; CYP2C9 Supersomes, luciferin-H conversion, luminescence; inhibition, % at 5 µM; 20% of 96,000 active; AID 777;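 active = blocking of liver enzyme CYP2C9 beyond about 50% at 5 µM, limit read from the data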
Target sequence (P11712 whole entry, looked up): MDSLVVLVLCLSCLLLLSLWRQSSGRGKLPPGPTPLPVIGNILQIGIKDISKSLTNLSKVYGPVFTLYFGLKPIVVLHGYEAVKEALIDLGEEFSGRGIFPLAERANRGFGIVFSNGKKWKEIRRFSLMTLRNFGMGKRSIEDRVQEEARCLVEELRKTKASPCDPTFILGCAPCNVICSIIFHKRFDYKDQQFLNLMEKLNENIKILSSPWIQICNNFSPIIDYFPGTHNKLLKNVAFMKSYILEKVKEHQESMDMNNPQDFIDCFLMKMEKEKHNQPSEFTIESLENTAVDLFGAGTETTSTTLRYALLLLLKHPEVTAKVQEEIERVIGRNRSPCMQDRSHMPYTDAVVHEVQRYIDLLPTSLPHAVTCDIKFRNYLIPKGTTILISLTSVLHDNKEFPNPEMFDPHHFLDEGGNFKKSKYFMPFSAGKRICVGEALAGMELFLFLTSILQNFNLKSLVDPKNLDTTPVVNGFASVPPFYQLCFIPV
F-actin modifier = alters cytoskeleton assembly in HUVEC cells | inhibition, % at 2 µM | HUVEC TNFa F-actin phalloidin imaging, high content | 0.18% of 91,000 active;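 active = inhibition above the batch mean plus 3 SD and confirmed as a hit by visual image inspection, cut at about 30% in these data, passing the limit was not always enough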
CYP2C19 act = cytochrome P450 2C19 (human) activation. P33261. recombinant CYP2C19, luciferin-H EGE luminescence; hits give high values; 0 = fully inhibited enzyme, 1 = untreated enzyme. activation factor at 5 µM. 96,000 tested, under 10 active. AID 1025;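 active = activation factor of at least 2 at 5 µM in the primary screen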;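 note: 0 = wells with 2.5 mM tranylcypromine and 1 = vehicle-only wells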
E-sel TNF inh = TNF alpha driven E-selectin expression inhibition | 0.71% of 120,000 active | HUVEC TNFa-induced E-selectin immunofluorescence, high content | inhibition, % at 2 µM;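 active = inhibition above the batch mean plus 3 SD, and confirmed as a hit on visual image review, cut at about 43% in these data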;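 note: 0% = TNF-stimulated DMSO wells and 100% = unstimulated control wells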
CYP2C9 activ = activators of human CYP2C9; P11712; recombinant CYP2C9, luciferin-H conversion, luminescence; hits give high values; factor 1 = untreated enzyme, 0 = blocked; activation factor at 5 µM; 1.4% of 96,000 active; AID 1024;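 active = activation factor of 2 or more for CYP2C9 at a 5 µM dose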;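 note: 0 = sulfaphenazole-blocked wells and 1 = vehicle-only wells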
CYP2C19 inh = inhibitors of human CYP2C19; 21% of 96,000 active; P33261; AID 778; inhibition, % at 5 µM; CYP2C19 Supersomes, luciferin-H EGE luminescence, 30 min;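 active = CYP2C19 inhibition above a set limit at 5 µM in the primary screen, cut at about 50% in these data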;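 note: plate controls were negative control wells for no effect and 2.5 mM tranylcypromine positive control for full effect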
* = called active by the depositor. Sampled rows, rich in hits. Any-hit rate of the full collection: about 22%.

How did Cc1sc2nc(CN(C(=O)NC3CCCCC3)C3CCCC3)[nH]c(=O)c2c1C do in these assays?
F-actin modifier: 2; E-sel TNF inh: 18

How did COc1cc(OC)cc(C(=O)NCC(=O)OCC(=O)c2ccc3c(c2)-c2ccccc2C3)c1 do in these assays?
E-sel TNF inh: 17

What do the screens show for `Oc1ccccc1NCC(O)Cn1ccc2ccccc21` (stereo not drawn)?
CYP2C9 inh: 28; F-actin modifier: -5; CYP2C19 act: 0.6; E-sel TNF inh: -10; CYP2C9 activ: 0.7; CYP2C19 inh: 37

Results for Cc1ccc(C(=O)C2CCN(CC(=O)Nc3nc(C)cs3)CC2)cc1 ?
CYP2C9 inh: 90*; F-actin modifier: 14; CYP2C19 act: 0.5; E-sel TNF inh: -48; CYP2C9 activ: 0.1; CYP2C19 inh: 48

Results for O=C(O)C1OC(Oc2cc3oc(-c4ccccc4)cc(=O)c3c(O)c2O)C(O)C(O)C1O (stereo not drawn) ?
E-sel TNF inh: -1

How did O=C(c1ccc(Cl)cc1)C1CCN(C(=O)NC2CCCCC2)CC1 do in these assays?
CYP2C9 inh: 85*; F-actin modifier: 1; CYP2C19 act: 0.1; E-sel TNF inh: 4; CYP2C9 activ: 0.2; CYP2C19 inh: 93*

Results for Cc1cccc(NC(=O)C2(c3ccc([N+](=O)[O-])cc3)CCCC2)c1 ?
CYP2C9 inh: 39; F-actin modifier: -4; CYP2C19 act: 0.2; E-sel TNF inh: -7; CYP2C9 activ: 0.6; CYP2C19 inh: 78*

What do the screens show for `COc1ccc2cc(CN(CC3CCCO3)S(=O)(=O)c3ccccc3)c(=O)[nH]c2c1` (stereo not drawn)?
CYP2C9 inh: 86*; F-actin modifier: 10; CYP2C19 act: 1.2; E-sel TNF inh: 17; CYP2C9 activ: 0.1; CYP2C19 inh: -17

What do the screens show for `CN(C)S(=O)(=O)c1cccc(NC(=O)CSc2nncn2-c2ccccc2)c1`?
E-sel TNF inh: -35

What do the screens show for `Cc1ccc(C(=O)NNC(=O)CSc2nnc3c(n2)[nH]c2ccc(C)cc23)cc1`?
CYP2C9 inh: -18; F-actin modifier: 13; CYP2C19 act: 1.2; E-sel TNF inh: -6; CYP2C9 activ: 1.2; CYP2C19 inh: -18

What do the screens show for `COc1ccc2[nH]c(C)c(CCN(Cc3cccs3)C(=S)Nc3ccccc3)c2c1`?
CYP2C9 inh: 86*; F-actin modifier: -2; CYP2C19 act: 0.5; CYP2C9 activ: 0.1; CYP2C19 inh: 50*

How did CCOC(=O)C1C(=O)NC(c2ccccc2)=NC1c1ccccc1 (stereo not drawn) do in these assays?
CYP2C9 inh: 25; F-actin modifier: -16; CYP2C19 act: 0.7; E-sel TNF inh: 12; CYP2C9 activ: 0.7; CYP2C19 inh: 31

Results for CCCCn1cc(C(=O)c2cc(Br)ccc2O)cc(C#N)c1=O ?
CYP2C9 inh: 59*; F-actin modifier: -2; CYP2C19 act: 0.2; E-sel TNF inh: 11; CYP2C9 activ: 0.4; CYP2C19 inh: 78*

Results for CCCc1nc2ccccc2c(C(=O)OCC(=O)N2CCc3ccccc32)c1CC ?
E-sel TNF inh: 11

What do the screens show for `C=CCn1c(SCC(=O)Nc2cccc3ccccc23)nnc1-c1cnccn1`?
CYP2C9 inh: 43; F-actin modifier: -5; CYP2C19 act: 0.4; E-sel TNF inh: -9; CYP2C9 activ: 0.6; CYP2C19 inh: 55*

Results for COc1ccc(-n2c(C)c(C(C)=O)c3cc(O)ccc32)cc1 ?
CYP2C9 inh: 61*; F-actin modifier: -30; CYP2C19 act: 0.1; E-sel TNF inh: -15; CYP2C9 activ: 0.4; CYP2C19 inh: 90*

Results for COC(=O)C(C)(C)NC(=O)c1cccs1 ?
CYP2C9 inh: 1; F-actin modifier: -4; CYP2C19 act: 1; E-sel TNF inh: 0; CYP2C9 activ: 1; CYP2C19 inh: -1

How did CCN1CCN(C(=S)c2ccc(OCC(=O)Nc3ccc(OC)cc3)cc2)CC1 do in these assays?
F-actin modifier: 2; E-sel TNF inh: 15

How did Cc1ccc2c(CC(=O)OCc3nc(N)nc(Nc4ccccc4C)n3)coc2c1 do in these assays?
CYP2C9 inh: 46; F-actin modifier: -16; CYP2C19 act: 0.9; E-sel TNF inh: 23; CYP2C9 activ: 0.5; CYP2C19 inh: 12

How did CCOC(=O)N1CCN(C(=O)c2cn(-c3ccc(C)c(C)c3)c(=O)c3ccccc23)CC1 do in these assays?
CYP2C9 inh: 64*; CYP2C19 act: 0.8; E-sel TNF inh: -40; CYP2C9 activ: 0.4; CYP2C19 inh: 24

How did COc1ccc(S(=O)(=O)N/N=C(/C)c2cccc(NC(=O)c3ccccc3Cl)c2)cc1 do in these assays?
CYP2C9 inh: 95*; F-actin modifier: -13; CYP2C19 act: 0; E-sel TNF inh: -10; CYP2C9 activ: 0; CYP2C19 inh: 97*
